Results on 40 compounds are retold here after PubChem BioAssay (EPA / NIEHS).

Where “and” joins values, the source holds several entries; their conditions need not be identical. Equal values may be shown once. Calls of active or inactive are those of the source. Rule for the calls: active = hit-call score of the fitted dose curve at least 0.9, where 1 is the maximum; inactive = score below 0.9.

Read-out in this assay: Vascular cell adhesion molecule 1 (VCAM1), VCAM1 (gene 7412)
Kind of assay: BSK_hDFCGF_VCAM1: BioMAP Diversity Plus: hDFCGF Assay for Vascular cell adhesion molecule 1 (VCAM1) Biomarker Activity (AID 2283065). Particulars: primary human foreskin fibroblasts; actives raise or lower the signal. On the procedure:
BSK_hDFCGF is a cell-based, multiplexed-readout assay that uses foreskin fibroblast, a human skin primary cell, with measurements taken at 24 hours after chemical dosing in a 96-well plate.BSK_hDFCGF_VCAM1 is an assay component measured in the BSK_hDFCGF assay. It measures VCAM-1 antibody related to regulation of gene expression using ELISA technology.Data from the assay component BSK_hDFCGF_VCAM1 was analyzed into 1 assay endpoint. This assay endpoint, BSK_hDFCGF_VCAM1, was analyzed with bidirectional fitting relative to DMSO as the negative control and baseline of activity. Using a type of binding reporter, gain or loss-of-signal activity can be used to understand changes in the signaling as they relate to the gene VCAM1. Furthermore, this assay endpoint can be referred to as a primary readout, because this assay has produced multiple assay endpoints where this one serves a signaling function. To generalize the intended target to other relatable targets, this assay endpoint is annotated to the cell adhesion molecules intended target family, where the subfamily is Immunoglobulin CAM.
The levels of cell surface (or secreted, indicated by the prefix "s") biomarker endpoints were measured by ELISA. Overt cytotoxicity to cells in confluent adherent cultures (all systems other than the BT system) was assessed by measuring total protein levels using sulforhodamine B (SRB) staining in parallel cultures at the time of biomarker measurements, indicated as SRB endpoints. For proliferation assays for adherent cell types, individual cell types are cultured at sub-confluence and relative cell numbers quantified by SRB staining at time points optimized for each system (48 h: 3C and CASM3C systems; 72 h: BT and HDF3CGF systems; 96 h: SAg system). SRB was performed by staining cells with 0.1% SRB after fixation with 10% TCA and reading wells at 560 nm.Viability and proliferation of PBMC (T cells) was quantified by Alamar Blue reduction for the SAg and BT systems. For PBMC viability (referred to as PBMC Cytotoxicity within the assay endpoint names), cells were plated (75,000/well in a 96-well plate) and then chemical samples added for 1 h before addition of activators, SEB and TSST-1 (20 ng/mL final concentration each). Cells were incubated for 90 h. Then, Alamar Blue (20 uL/well) (Invitrogen, Cat DAL1100) was added for 6 h, and the plates were read with a fluorescence microplate reader at 546/580 nm (excitation/emission). For PBMC proliferation, cells were plated and activated as above but incubated for only 16 h prior to addition of Alamar Blue. Plates were read after 6 h.
Turning to `C=C1CC/C=C(\C)CC[C@@H]2[C@@H]1CC2(C)C`, the AC50 was 28 µM (active). Turning to `CC(C)Cc1ccc(C(C)C(=O)O)cc1` (stereo not given), the outcome was inactive. Consider `C[C@]12CC[C@@H]3c4ccc(O)cc4CC[C@H]3[C@@H]1CC[C@@H]2O`, for which the AC50 was 20 µM (active). In the case of `COc1ccccc1NC(=O)CC(C)=O`, the result was inactive.

With `CCC(=O)OCC=Cc1ccccc1`, the outcome was inactive.

Turning to `CC(=O)CCC=C(C)CCC=C(C)C`, the result was inactive. For the compound `CCCCOCCOCCO`, the outcome was inactive. Same read-out and setting: the entry for `CC(C)(C)c1cccc(O)c1` is “inactive”; for `Nc1ccc(N)c([N+](=O)[O-])c1` it is “inactive”. Consider `OCC(F)(OC(F)(F)C(F)(OC(F)(F)C(F)(F)C(F)(F)F)C(F)(F)F)C(F)(F)F` (stereo not given), for which the AC50 was 2.25 µM (active) and 2.1 µM (active). As to `CCCCCCCCCCCCS`, the concentration at half-maximal activity (AC50) is 7.26 µM (active). For `C=C(F)C(=O)OC(C(F)(F)F)C(F)(F)F`, the result was inactive. `NC(=O)c1c(Cl)cccc1Cl`: the result was inactive. For the compound `O=C(O)C(F)(F)C(F)(F)C(F)(F)C(F)(F)C(F)(F)C(F)(F)C(F)(F)C(F)F`, the outcome was inactive. As for `O=S(=O)(O)C(F)(F)C(F)(F)OC(F)(F)C(F)(F)F`, the result was inactive. With `CC(C)(CO)CO`, the result was inactive. Turning to `CC(=O)c1ccc(C)cc1`, the result was inactive. As to `C=CC(=O)OCC(CO)(COC(=O)C=C)COC(=O)C=C`, the AC50 is 0.0263 µM (active). For the compound `CCCO[Si](OCCC)(OCCC)OCCC`, the outcome was inactive.

In the case of `c1ccc(Sc2ccccc2)cc1`, the concentration at half-maximal activity (AC50) is 33.2 µM (active). For `CC=CC(=O)C1=C(C)C=CCC1(C)C`, the result was inactive. Turning to `CC/C(=C(\c1ccccc1)c1ccc(OCCN(C)C)cc1)c1ccccc1`, the AC50 was 9.88 µM (active) and 9.9 µM (active). In the case of `CC1(C)[C@H](C=C(Cl)Cl)[C@H]1C(=O)OCc1cccc(Oc2ccccc2)c1`, the outcome was inactive. Consider `CCCCN(CCO)CCO`, for which the outcome was inactive. For the compound `CCCCCCCCCC(=O)OCC`, the AC50 was 31.9 µM (active). `c1ccc(OCCOc2ccccc2)cc1`: the result was inactive. `CCCCCCCC1CCCC1=O` (stereo not given): the outcome was inactive.

With `CC1=CC(C)C(C=O)C(C)C1` (stereo not given) (tested in a mixture with another compound), the result was inactive. Regarding `CC(=O)OC(C)(C)C1CC=C(C)CC1` (stereo not given), the outcome was inactive. On the same count and under the same terms, in the case of `COC(=O)c1ccc(C(=O)OC)cc1` it was “inactive”.

`CC(=O)OCC=C(C)CCC=C(C)CCC=C(C)C`: the outcome was inactive. In the case of `OCCN1CCOCC1`, the outcome was inactive. On the same count and under the same terms, the entry for `c1ccc2c(c1)-c1ccc3ccc4cccc5cc-2c1c3c45` is “inactive”; for `C=C(C)C(N)=O` it is “inactive”; for `CC(C)CCCC(C)(C)O` it is “inactive”. Regarding `CCOC(=O)C=Cc1ccccc1`, the result was inactive. Consider `O=C(O)C(F)(F)OC(F)(F)C(F)(F)OC(F)(F)C(F)(F)C(F)(F)C(F)(F)F`, for which the AC50 was 5.95 µM (active) and 13.8 µM (active). As to `CCOC(=O)CCCCCCCCC(=O)OCC`, the outcome was inactive. As to `O=C(c1ccc(OCCN2CCCCC2)cc1)c1c(-c2ccc(O)cc2)sc2cc(O)ccc12`, the AC50 is 31.4 µM (active). With `C#C[C@]1(O)CC[C@H]2[C@@H]3CCc4cc(O)ccc4[C@H]3CC[C@@]21C`, the result was inactive.

As a reminder, the AC50 is the concentration giving half of the maximal activity seen.
